Assay results as given in the supplement of paper PMC9117331.

Experiments:
Conditions in all cases: 0.5 µM; time after treatment 48 h; PC9 signalome
[1] = system: PC9; assay: AKT reporter activity score (signed KS statistic vs DMSO) (signed KS statistic (-1 to 1)); higher = stronger activation of the pathway reporter relative to DMSO
[2] = system: PC9; assay: RAR reporter activity score (signed KS statistic vs DMSO) (signed KS statistic (-1 to 1)); higher = stronger activation of the pathway reporter relative to DMSO
[3] = system: PC9; assay: PKC reporter activity score (signed KS statistic vs DMSO) (signed KS statistic (-1 to 1)); higher = stronger activation of the pathway reporter relative to DMSO
[4] = system: PC9; assay: PKA reporter activity score (signed KS statistic vs DMSO) (signed KS statistic (-1 to 1)); higher = stronger activation of the pathway reporter relative to DMSO
[5] = system: PC9; assay: p38 reporter activity score (signed KS statistic vs DMSO) (signed KS statistic (-1 to 1)); higher = stronger activation of the pathway reporter relative to DMSO
[6] = system: PC9; assay: HIF reporter activity score (signed KS statistic vs DMSO) (signed KS statistic (-1 to 1)); higher = stronger activation of the pathway reporter relative to DMSO
[7] = system: PC9; assay: ERK reporter activity score (signed KS statistic vs DMSO) (signed KS statistic (-1 to 1)); higher = stronger activation of the pathway reporter relative to DMSO
[8] = system: PC9; assay: JNK reporter activity score (signed KS statistic vs DMSO) (signed KS statistic (-1 to 1)); higher = stronger activation of the pathway reporter relative to DMSO
[9] = system: PC9; assay: WNT reporter activity score (signed KS statistic vs DMSO) (signed KS statistic (-1 to 1)); higher = stronger activation of the pathway reporter relative to DMSO
[10] = system: PC9; assay: NFkB reporter activity score (signed KS statistic vs DMSO) (signed KS statistic (-1 to 1)); higher = stronger activation of the pathway reporter relative to DMSO
[11] = system: PC9; assay: YAP/TAZ reporter activity score (signed KS statistic vs DMSO) (signed KS statistic (-1 to 1)); higher = stronger activation of the pathway reporter relative to DMSO

Structure (SMILES) | AKT reporter activity score [1] | RAR reporter activity score [2] | PKC reporter activity score [3] | PKA reporter activity score [4] | p38 reporter activity score [5] | HIF reporter activity score [6] | ERK reporter activity score [7] | JNK reporter activity score [8] | WNT reporter activity score [9] | NFkB reporter activity score [10] | YAP/TAZ reporter activity score [11]
CC(C)NC[C@@H](C(=O)N1CCN(c2ncnc3c2[C@H](C)C[C@H]3O)CC1)c1ccc(Cl)cc1 [Ipatasertib (GDC-0068)] | -0.688 | -0.297 | -0.0598 | 0.241 | -0.0739 | -0.228 | 0.0863 | -0.0989 | 0.0644 | 0.0919 | -0.0823
CC(=O)Nc1cccc(-n2c(=O)n(C3CC3)c(=O)c3c(Nc4ccc(I)cc4F)n(C)c(=O)c(C)c32)c1 | 0.278 | 0.158 | -0.0489 | -0.226 | 0.0617 | -0.114 | -0.491 | 0.181 | 0.129 | 0.158 | 0.324
Cc1c(NC(=O)OC[C@@H]2COCCN2)cn2ncnc(Nc3ccc4c(cnn4Cc4cccc(F)c4)c3)c12 | -0.228 | 0.182 | 0.0831 | 0.0553 | -0.0763 | -0.136 | -0.29 | -0.0881 | 0.0831 | 0.0753 | 0.0967
O=C(Nc1cc(C(F)(F)F)cc(C(F)(F)F)c1)c1cc(Cl)ccc1O | -0.694 | 0.372 | 0.146 | -0.27 | 0.0561 | 0.485 | -0.0507 | 0.113 | 0.101 | 0.111 | 0.257
CCN(CC)CCNC(=O)c1c(C)[nH]c(/C=C2\C(=O)Nc3ccc(F)cc32)c1C [Sunitinib Malate (Sutent)] | 0.076 | -0.28 | -0.0463 | 0.13 | 0.139 | -0.147 | 0.0665 | 0.0727 | -0.103 | -0.134 | -0.0629
C#CCC(Cc1cnc2nc(N)nc(N)c2n1)c1ccc(C(=O)N[C@@H](CCC(=O)O)C(=O)O)cc1 (some centres undefined) [Pralatrexate(Folotyn)] | -0.334 | 0.231 | 0.0797 | -0.237 | -0.0729 | 0.149 | -0.257 | 0.0731 | 0.0527 | 0.0639 | 0.223
COc1cc2ncnc(Nc3ccc(F)c(Cl)c3)c2cc1NC(=O)/C=C/CN1CCCCC1 | -0.392 | 0.516 | 0.0863 | -0.547 | -0.404 | 0.138 | -0.698 | -0.159 | 0.343 | 0.23 | 0.338
CC(C)n1nc(-c2ccc3oc(N)nc3c2)c2c(N)ncnc21 | -0.075 | 0.0862 | 0.0627 | 0.217 | -0.392 | -0.124 | -0.188 | -0.194 | 0.164 | 0.0979 | 0.144
O=C(NOC[C@H](O)CO)c1ccc(F)c(F)c1Nc1ccc(I)cc1F | 0.136 | 0.142 | 0.094 | -0.18 | -0.265 | -0.129 | -0.452 | 0.303 | 0.0484 | 0.228 | 0.42
COc1ccc(-c2cc3c(C)nc(N)nc3n([C@H]3CC[C@H](OCCO)CC3)c2=O)cn1 | -0.424 | 0.107 | -0.0883 | -0.172 | -0.364 | -0.153 | 0.0981 | -0.166 | 0.0844 | -0.0647 | 0.155
CCn1c(-c2nonc2N)nc2c(C#CC(C)(C)O)ncc(OC[C@H]3CCCNC3)c21 | -0.513 | -0.292 | -0.0561 | 0.119 | -0.189 | -0.224 | 0.134 | 0.058 | 0.151 | 0.0699 | -0.0459
O=C(NCCCNc1nc(Nc2cccc(NC(=O)N3CCCC3)c2)ncc1I)c1cccs1 | -0.261 | -0.0747 | 0.054 | -0.174 | 0.125 | -0.0537 | -0.0698 | -0.102 | -0.101 | 0.0689 | -0.0931
CO[C@H]1C[C@@H]2CC[C@@H](C)[C@@](O)(O2)C(=O)C(=O)N2CCCC[C@H]2C(=O)O[C@H]([C@H](C)C[C@@H]2CC[C@@H](OP(C)(C)=O)[C@H](OC)C2)CC(=O)[C@H](C)/C=C(\C)[C@@H](O)[C@@H](OC)C(=O)[C@H](C)C[C@H](C)/C=C/C=C/C=C/1C [Deforolimus (MK-8669)] | 0.241 | -0.292 | -0.044 | 0.262 | 0.178 | -0.232 | 0.0405 | -0.0745 | 0.0613 | 0.151 | 0.142
COc1ncc(-c2ccc3nccc(-c4ccnnc4)c3c2)cc1NS(=O)(=O)c1ccc(F)cc1F | -0.778 | 0.43 | 0.0478 | -0.254 | -0.499 | 0.0783 | -0.33 | -0.305 | 0.123 | 0.192 | 0.18
CCN1CCN(Cc2ccc(Nc3ncc(F)c(-c4cc(F)c5nc(C)n(C(C)C)c5c4)n3)nc2)CC1 | -0.454 | 0.2 | 0.128 | -0.473 | -0.118 | 0.484 | 0.0461 | 0.34 | 0.767 | 0.239 | 0.183
Cc1ccc([N+](=O)[O-])cc1S(=O)(=O)N(C)/N=C/c1cnc2ccc(Br)cn12 | -0.252 | 0.101 | 0.105 | -0.347 | -0.118 | 0.178 | -0.147 | 0.157 | 0.207 | 0.0772 | 0.169
Cn1cnc2c(F)c(Nc3ccc(Br)cc3Cl)c(C(=O)NOCCO)cc21 [AZD6244 (Selumetinib)] | 0.282 | -0.154 | -0.074 | -0.0961 | 0.0759 | -0.125 | -0.348 | 0.145 | 0.091 | 0.0644 | 0.164
C=CC(=O)Nc1cccc(Sc2nc(Nc3ccc(N4CCN(C)CC4)cc3)ncc2Cl)c1 | -0.364 | 0.467 | 0.0576 | -0.418 | -0.318 | 0.106 | -0.698 | 0.15 | 0.172 | 0.174 | 0.338
Cc1cc(C(=O)NOCCO)c(Nc2ccc(I)cc2F)n(C)c1=O | -0.0809 | 0.337 | 0.0992 | -0.257 | 0.108 | 0.0532 | -0.629 | 0.22 | 0.0922 | 0.224 | 0.448
